Assay results from ChEMBL document CHEMBL3988442, “University of Dundee, Small-Polar-MMV Screening Library” (2021).
The whole screen tested about 66,000 compounds, of which about 960 (1.5%) showed an effect of 50% or more. The sample as a whole holds a higher share of strong results than the screen did.

System: Trypanosoma brucei
Test: Trypanosoma brucei 72 hour study
Assay type: functional, organism-based
Design: scale not given: in the data most compounds retested in dose-response had high values

CC[C@@H]1N(Cc2ccc(OC)cc2)CCC[C@]12CCC(=O)N2CCOC.O=C(O)C(F)(F)F
Percent Effect (30.3 µM, […]): -46.04%

CN(Cc1ccccn1)C1COC2(CCN(Cc3nccs3)CC2)C1 (configuration not stated)
Percent Effect (30 µM, 30.03 µM): 58.22%

CN(C)CCn1c([C@@H]2CCCO2)cc2cccnc21.Cl
Percent Effect (30.3 µM, […]): -17.47%

CCCn1c(=O)n(CCC(=O)N(C)Cc2ccc(C)o2)c2ccccc21
Percent Effect (30 µM, 30.03 µM): -21.38%

CN(Cc1ccco1)[C@@H]1CN(Cc2ccsc2)C[C@@H]2CCCO[C@@H]21.O=C(O)C(F)(F)F.O=C(O)C(F)(F)F
Percent Effect (30 µM, 30.03 µM): 27.39%

COCCN1CCC(CNC(=O)C2(c3cccc(Cl)c3)CC2)C1 (configuration not stated)
Percent Effect (30.3 µM, […]): 10.42%

CN(C)[C@@H]1CN(C(=O)CCc2ccccc2)[C@@H]2CCCO[C@H]12.O=C(O)C(F)(F)F
Percent Effect (30.3 µM, […]): -48.96%

CCc1ccc(NC(=O)N2C[C@H]3C[C@H](C(=O)NC4CCC4)[C@@H](C2)O3)cc1
Percent Effect (30.3 µM, […]): -16.27%

FC(F)(F)c1ccccc1CCC1CCCN(Cc2cscn2)C1 (configuration not stated)
Percent Effect (30.3 µM, […]): 51.05%

O=C(C1CCC1)N1C[C@@H]2CC[C@H](C1)N(S(=O)(=O)c1cccnc1)C2
Percent Effect (30 µM, 30.03 µM): -15.99%

Cl.O=C(Nc1cccc(F)c1)C1=NOC2(CCNCC2)C1
Percent Effect (30.3 µM, […]): -7.13%

O=C(CCc1cccs1)N1CCc2[nH]nc(COc3ccccc3)c2C1
Percent Effect (30 µM, 30.03 µM): 68.24%

CC(=O)N1CCC(CCc2ccnc(NC(=O)c3ccccn3)c2)CC1
Percent Effect (30.3 µM, […]): 56.75%

O=C(Nc1cccc(CN2CCOC2=O)c1)N1CCSCC1
Percent Effect (30 µM, 30.03 µM): 53.61%

CN(CCO)CC1COCCN1C(=O)C1CCCCC1.O=CO (configuration not stated)
Percent Effect (30 µM, 30.03 µM): -4.713%

CC(C)CC1CC(=O)Nc2c1cnn2Cc1ccco1 (configuration not stated)
Percent Effect (30 µM, 30.03 µM): -10.02%

Cc1ccc(C)c(CN(CC(N)=O)C(C)C)c1
Percent Effect (30 µM, 30.03 µM): -11.18%

CNC(=O)N1CCC2(CC1)c1ncc(C)n1CCN2C.O=C(O)C(F)(F)F.O=C(O)C(F)(F)F
Percent Effect (30.3 µM, […]): 11.26%

Fc1ccc(N2CCCN(c3ccc(Cn4ccnc4)cn3)CC2)cc1
Percent Effect (30 µM, 30.03 µM): -16.3%

CN1CCCC1c1cc2cccnc2n1Cc1ccc(F)cc1.Cl (configuration not stated)
Percent Effect (30.3 µM, […]): -6.063%

CN(C)CCO[C@H]1CN(CC2CC2)[C@@H]2CCCO[C@H]12.O=C(O)C(F)(F)F.O=C(O)C(F)(F)F
Percent Effect (30.3 µM, […]): 15.45%

O=C(Nc1cccnc1)[C@@H]1CCO[C@@H]2CCN(Cc3cccnc3)C[C@@H]21.O=C(O)C(F)(F)F.O=C(O)C(F)(F)F.O=C(O)C(F)(F)F
Percent Effect (30 µM, 30.03 µM): -27.43%

O=C(CCn1cccc1)N1CCc2[nH]nc(COc3ccccc3)c2C1
Percent Effect (30 µM, 30.03 µM): -16.91%

Cn1cc(CN2CCC(F)(F)C3(CCN(c4ncc(F)cn4)C3)C2)cn1.O=C(O)C(F)(F)F (configuration not stated)
Percent Effect (30.3 µM, […]): -7.399%

Cc1noc(C)c1CN1CCc2ncnc(-c3ccccc3)c2CC1.O=C(O)C(F)(F)F
Percent Effect (30.3 µM, […]): -55.88%

CCn1ncc2c1CCCC2NCc1cccc2c1OCCO2 (configuration not stated)
Percent Effect (30 µM, 30.03 µM): 6.251%

CC(C)(C)n1ncc2c1CCCC2NCc1cccc2c1OCCO2 (configuration not stated)
Percent Effect (10 µM): 0.9444%
Percent Effect (30.3 µM, […]): 51.24%

CC(C)(C)n1ncc2c1CCCC2NCc1cccc2c1OCO2 (configuration not stated)
Percent Effect (30 µM, 30.03 µM): -18.28%

Cc1ccc(N2C[C@H](C)[C@]3(CCN(c4cccnc4)C3=O)C2)nn1.O=C(O)C(F)(F)F.O=C(O)C(F)(F)F
Percent Effect (30.3 µM, […]): -32.51%

O=C(NC1CCCC1)[C@@H]1C[C@@H]2CCN(Cc3ccoc3)C[C@H]2O1.O=C(O)C(F)(F)F
Percent Effect (30.3 µM, […]): -88.78%

Cc1nc(CN2CCO[C@@H]3CN(C(=O)CN(C)C)CC[C@@H]3C2)cs1
Percent Effect (30 µM, 30.03 µM): 8.371%

Cc1nc(CN2CCO[C@@H]3CN(C(=O)CC4CC4)C[C@@H]3C2)cs1.O=C(O)C(F)(F)F
Percent Effect (30 µM, 30.03 µM): 48.86%

Cc1nc(CN2CCO[C@@H]3CN(C(=O)CC4CC4)CC[C@@H]3C2)cs1
Percent Effect (30 µM, 30.03 µM): 61.23%

CCC(=O)N1CCC2(CC1)C(c1cccnc1)CC(=O)N2CCOC.O=C(O)C(F)(F)F (configuration not stated)
Percent Effect (30.3 µM, […]): -33.93%

CO[C@H]1CN(C(=O)c2cccnc2)[C@@H]2CCCO[C@H]12.O=C(O)C(F)(F)F
Percent Effect (30.3 µM, […]): -49.74%

COc1cccc(CNC(C)C)c1OCc1ccc(C)cc1.Cl
Percent Effect (30 µM, 30.03 µM): -4.618%

COc1cc(CNCC(C)O)cc(Cl)c1OCc1ccc(C)cc1.Cl (configuration not stated)
Percent Effect (30 µM, 30.03 µM): 97.25%

CC(O)CNCc1ccc(OCc2ccc3c(c2)OCCO3)cc1.Cl (configuration not stated)
Percent Effect (30 µM, 30.03 µM): -67.49%

COc1ccc(C[C@H]2CNCC[C@H]2OC)cc1.O=C(O)C(F)(F)F
Percent Effect (30.3 µM, […]): 13.15%

Cl.c1cnc(N2CCCC(NCc3ccc(-n4ccnc4)cc3)C2)nc1 (configuration not stated)
Percent Effect (30.3 µM, […]): 10.24%

Cc1n[nH]c2ncc(CNC3CCCN(c4ncccn4)C3)cc12.Cl (configuration not stated)
Percent Effect (30 µM, 30.03 µM): 72.79%

Cc1n[nH]c2ncc(CNC3CCN(Cc4ccccn4)CC3)cc12.Cl
Percent Effect (30 µM, 30.03 µM): -2.543%

COc1cccc(S(=O)(=O)N2C[C@@H](N(C)C)[C@H](C(C)C)C2)c1
Percent Effect (30 µM, 30.03 µM): -34.95%

CC(C)[C@@H]1CN(S(=O)(=O)c2cccc(C(=O)O)c2)C[C@H]1N(C)C
Percent Effect (30 µM, 30.03 µM): 98.32%

CC(C)S(=O)(=O)N1CCC(Cc2cccc(C(=O)O)c2)C1 (configuration not stated)
Percent Effect (30 µM, 30.03 µM): -22.39%

COCCN1CC2(CCOCC2)c2cc(NC(=O)C3CC=CC3)ccc21.O=C(O)C(F)(F)F
Percent Effect (30.3 µM, […]): 4.18%

COc1cc(-c2cc(-c3ccn(C)c3)nc(N)c2C#N)cc(OC)c1O
Percent Effect (30 µM, 30.03 µM): -22.54%

Cc1noc(C)c1-c1ccc(C2CCCN2C(=O)Cn2ccnc2)nc1 (configuration not stated)
Percent Effect (30.3 µM, […]): -4.122%

CN(C)C(=O)CN1CCCC(c2nccnc2-c2cccc(Cl)c2)C1 (configuration not stated)
Percent Effect (30.3 µM, […]): -2.355%

CN(C)C(=O)CN1CCCC(c2cncc(-c3cccc(Cl)c3)n2)C1 (configuration not stated)
Percent Effect (30.3 µM, […]): 53.32%

CN(C)C(=O)CN1CCC(c2cncc(-c3cccc(Cl)c3)n2)CC1
Percent Effect (30.3 µM, […]): 45.69%

CO[C@H]1C[C@@H]2CN(C(=O)c3cccc4c3OCCO4)C[C@@H]2C1
Percent Effect (30.3 µM, […]): -23.55%

O=C(C1CC1)N1CC[C@H](O)[C@@H]1Cc1ccccc1
Percent Effect (30.3 µM, […]): -5.545%

CC(C)c1cc(N2CCC[C@H](N)C2)n2nccc2n1
Percent Effect (30.3 µM, […]): -37.71%

CC(C)c1cc(N2CCC(N(C)C)C2)n2nccc2n1 (configuration not stated)
Percent Effect (30.3 µM, […]): 4.814%

CC(C)c1cc(N2CCC(C(C)N3CCCC3)CC2)n2nccc2n1 (configuration not stated)
Percent Effect (30.3 µM, […]): 88.53%

CC(C)c1cc(N2CCC(N)CC2)n2nccc2n1
Percent Effect (30 µM, 30.03 µM): 38.85%

CC(C)c1cc(N2CC[C@H](F)C2)n2nccc2n1
Percent Effect (30.3 µM, […]): 99.84%

CC(C)c1cc(N2CCSCC2)n2nccc2n1
Percent Effect (30.3 µM, […]): -15.7%

COc1ccc(CN2CCc3sccc3C2C)cc1CN1CCOCC1.Cl (configuration not stated)
Percent Effect (30.3 µM, […]): -20.22%

COc1cc(C(=O)Nc2nc(C)no2)cc(Cl)c1OC
Percent Effect (10 µM): -54.4%

O=C(O)C(F)(F)F.O=C(O)C(F)(F)F.c1cc(CN2CCO[C@H]3[C@H](OCCN4CCCC4)CC[C@@H]32)co1
Percent Effect (30.3 µM, […]): -5.554%

Br.COc1ccc(OCCc2cc(C3CCN(CC(C)C)C3)n[nH]2)cc1 (configuration not stated)
Percent Effect (30.3 µM, […]): 20.63%

Clc1ccc(OCCc2cc(C3CCN(c4ncccn4)C3)n[nH]2)cc1 (configuration not stated)
Percent Effect (30.3 µM, […]): 28.73%

CCCN1CCC(c2cc(CCOc3ccc(C(F)(F)F)cc3)[nH]n2)C1 (configuration not stated)
Percent Effect (30.3 µM, […]): 85.59%

Cl.Cl.Cn1cc(C(=O)NCc2cncc3c2CCN(CC2CC2)C3)cn1
Percent Effect (30.3 µM, […]): -27.13%

CN(Cc1ccncc1)C(CO)c1cccc(F)c1 (configuration not stated)
Percent Effect (30 µM, 30.03 µM): -28.86%

O=C(Nc1ccc2c(c1)C(=O)NC2)c1ccc(S(=O)(=O)C(F)(F)F)cc1
Percent Effect (30.3 µM, […]): 11.83%

Cc1[nH]c2ccccc2c1-c1ccnc(N[C@@H](CO)C(C)C)n1
Percent Effect (30.3 µM, […]): 11.27%

Cc1[nH]c2ccccc2c1-c1ccnc(N[C@H](CO)CC(C)C)n1
Percent Effect (30.3 µM, […]): 57.39%

Cc1[nH]c2ccccc2c1-c1ccnc(N[C@@H](C)CO)n1
Percent Effect (30.3 µM, […]): 24.23%

CC(C)c1[nH]c2ncccc2c1CN1CCOCC1.Cl
Percent Effect (30.3 µM, […]): -24.02%

CN(C)CCN1CCOCC2(C1)CN(Cc1ccsc1)CCO2.O=C(O)C(F)(F)F.O=C(O)C(F)(F)F.O=C(O)C(F)(F)F (configuration not stated)
Percent Effect (30 µM, 30.03 µM): 38.01%

Cc1ccccc1N1CCN(c2cc(N(C)C)ncn2)C(C)C1 (configuration not stated)
Percent Effect (30 µM, 30.03 µM): 6.135%

Cc1ccccc1N1CCN(c2ccncn2)C(C)C1 (configuration not stated)
Percent Effect (30 µM, 30.03 µM): 96.97%

Cc1ccc(N2CCN(c3ccccc3C)CC2C)nn1 (configuration not stated)
Percent Effect (30 µM, 30.03 µM): -104.7%

Cc1noc(C)c1-c1cccc(C2CN(CC(=O)N(C)C)CCO2)n1.O=CO (configuration not stated)
Percent Effect (30.3 µM, […]): -10.64%

Cc1nc(CN2CCC3(CCN(Cc4nccn4C)CC3)C2=O)cs1.O=C(O)C(F)(F)F.O=C(O)C(F)(F)F
Percent Effect (30.3 µM, […]): -13.64%

O=C(O)C(F)(F)F.O=C1C[C@H]2[C@@H](CCN2C(=O)Cc2ccccc2)N1Cc1cccnc1
Percent Effect (30.3 µM, […]): -5.465%

O=C(O)C(F)(F)F.O=C([C@H]1CCCO1)N1CCOC2(CCCN(c3ncccc3F)C2)C1 (some centres not stated)
Percent Effect (30.3 µM, […]): 1.881%

Fc1ccc(F)c(CN2CCC(c3n[nH]c4ncccc34)CC2)c1.O=C(O)CC(O)(CC(=O)O)C(=O)O
Percent Effect (30.3 µM, […]): 65.45%

O=C(O)CC(O)(CC(=O)O)C(=O)O.c1cnc2[nH]nc(C3CCN(Cc4ccsc4)CC3)c2c1
Percent Effect (30.3 µM, […]): -1.78%

Fc1cccc(CN2CCC(c3n[nH]c4ncccc34)CC2)c1F
Percent Effect (30.3 µM, […]): 18.42%

Cc1ccccc1OC1CCN(CC(=O)Nc2c(C)nn(C)c2C)CC1
Percent Effect (30.3 µM, […]): 11.58%

COCCC(=O)N1CC2(CCN(Cc3ccoc3)C2)C1
Percent Effect (30 µM, 30.03 µM): -24.51%

O=C(O)C(F)(F)F.O=C(O)C(F)(F)F.c1ccc(CN2CCOCC3(CCN(C4CCOCC4)C3)C2)cc1 (configuration not stated)
Percent Effect (30.3 µM, […]): -34.62%

Fc1ccc(CN2Cc3nccn3CC(CN3CCOCC3)C2)cc1.O=C(O)C(F)(F)F.O=C(O)C(F)(F)F (configuration not stated)
Percent Effect (30 µM, 30.03 µM): 39.42%

Cc1cccc(CN2Cc3nccn3CC(CN3CCOCC3)C2)c1.O=C(O)C(F)(F)F.O=C(O)C(F)(F)F (configuration not stated)
Percent Effect (30 µM, 30.03 µM): 58.02%

Cc1noc(C)c1CN1Cc2nccn2CC(CN2CCOCC2)C1.O=C(O)C(F)(F)F.O=C(O)C(F)(F)F (configuration not stated)
Percent Effect (30 µM, 30.03 µM): 27.27%

Fc1cccc(CN2CCOCC3(CCN(C4CCOCC4)C3)C2)c1.O=C(O)C(F)(F)F.O=C(O)C(F)(F)F (configuration not stated)
Percent Effect (30 µM, 30.03 µM): 30.04%

Cc1cccc(CN2CCOCC3(CCN(C4CCOCC4)C3)C2)c1.O=C(O)C(F)(F)F.O=C(O)C(F)(F)F (configuration not stated)
Percent Effect (30 µM, 30.03 µM): 52.28%
